# PNC inhibitor = perinucleolar compartment assembly inhibition | PC3M PTB-GFP, PNC prevalence imaging, 16 h; active compounds read low | 140,000 tested, 3.1% active | activity change (PNC), negative = inhibition, % at 10 µM;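 active = readout at or below -70, meaning at least 70% loss of cells showing the perinucleolar compartment, a nuclear body marking cancer cells; inconclusive = readout between -30 and a set limit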;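 also: plate controls were DMSO wells for no effect and camptothecin positive control wells for full effect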
#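 PC3M cells stably expressing PTB-GFP, 750–1000 cells/well, treated 16 h at 37 °C with compound (23 nl of library stock), in duplicate. After paraformaldehyde fixation and Hoechst stain, imaged at 20x; PNC prevalence scored by image analysis.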
# ALOX12 inhib = inhibitors of human 12-lipoxygenase (ALOX12) | P18054 | purified 12-hLO, xylenol orange hydroperoxide absorbance | Potency, µM (top dose mostly 57.1 µM), for inactives: top-dose activity change, negative = inhibition, hits mostly inhibitors | 150,000 tested, 0.12% active | AID 1452; active = well fitted inhibition curve with a large enough effect; inconclusive = small, poorly fitted or top-dose-only effect; also: potency is read from the fitted curve at half-maximal effect; nearly all actives have a fitted effect of over 55% in size
#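 Lipoxygenase turnover measured by absorbance at 573 and 405 nm after Fe-XO development. Human 12hLO 150 nM, arachidonate 40 uM, pH 7.0 Hepes buffer with detergent; 15 min compound preincubation, 30 min reaction.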
# HPGD block = blocks human HPGD enzyme activity | purified HPGD, NADH fluorescence kinetic, PGE2 substrate | 150,000 tested, 4.3% active | Potency, µM, without a hit: at the highest dose activity change, negative = inhibition, most hits filed as inhibitors; also: potency is read from the fitted curve at half-maximal effect
# Target sequence (P15428 whole entry, looked up): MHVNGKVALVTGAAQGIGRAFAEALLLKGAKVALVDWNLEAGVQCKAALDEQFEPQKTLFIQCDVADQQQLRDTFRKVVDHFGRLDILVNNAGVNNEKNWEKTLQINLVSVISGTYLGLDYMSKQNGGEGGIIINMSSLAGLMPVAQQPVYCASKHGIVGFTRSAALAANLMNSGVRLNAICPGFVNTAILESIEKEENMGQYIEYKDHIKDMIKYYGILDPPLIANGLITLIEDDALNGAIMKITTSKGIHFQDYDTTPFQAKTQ
#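 20 nM HPGD preincubated 15 min at room temperature with compound in 50 mM Tris-HCl pH 8, 0.01% Tween 20. Started with 1 mM NAD+ and 30 uM prostaglandin E2; NADH fluorescence (360/450 nm) read 5 times over 30-s intervals, last minus first.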
# LMNA splice mod = changes lamin A minigene splicing in HeLa cells. HeLa LMNA splicing GFP/RFP minigene ratio, 48 h. Potency, µM (top dose mostly 46.1 µM), inactives show top-dose ratio change, negative = inhibition, actives largely listed as inhibitors. 200,000 tested, 0.01% active. AID 1487; active = well fitted inhibition curve with a large enough effect in the signal ratio, with a control signal flat, not every such curve was filed as active; inconclusive = small, poorly fitted or top-dose-only effect, or effect the other way, or a change in a side signal; the % refers to the signal ratio; also: potency is read from the fitted curve at half-maximal effect
#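 Read-out is the ratio of GFP to DsRed2 object intensity, acquired by 488 nm laser-scanning cytometry on HeLa lamin A-EGFP minigene reporter cells. Compound incubation 48 hrs at 37 °C in Opti-MEM with 2% FBS; DMSO 0.5% final.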
# ALDH1A1 inh = blocks purified human ALDH1A1 activity. P00352. Purified ALDH1A1, NADH fluorescence, propionaldehyde substrate. Potency, µM (doses to about 75.3 µM), without a hit: at the top dose activity, negative = inhibition, hits mostly inhibitors. 220,000 tested, 7.3% active. AID 1030;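 also: potency is read from the fitted curve at half-maximal effect; plate controls were no enzyme wells and a reference inhibitor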
# * = called active by the depositor; ? = inconclusive; / = no result shown; [ ] = remark or other dose. Shown are actives, neighbours in structure and some others; about 10% of the full set was active somewhere. Unless noted, calls follow the shape of the dose curve; as a rule, active = well fitted inhibition curve with a large enough effect (not every such curve was filed as active); inconclusive = small, poorly fitted or top-dose-only effect, or another doubt; inactive = no such curve, though single readings can be large or run the other way. Unless noted, % is scaled to controls: 0 for no effect and ±100 for the full control effect.
SMILES,PNC inhibitor,ALOX12 inhib,HPGD block,LMNA splice mod,ALDH1A1 inh
CC(C)(Oc1ccc(Cl)cc1)C(=O)OCn1nnc2ccccc2c1=O,?,-12%,?,-9%,5µM*
COC(=O)c1ccc(N2CCN(S(=O)(=O)c3ccc(C)cc3)CC2)c([N+](=O)[O-])c1,?,-2%,-9%,-12%,-5%
O=C(c1ccc([N+](=O)[O-])cc1[N+](=O)[O-])N1CCCC1,/,/,/,?,-2%
CCCCC/C=C\C/C=C\C/C=C\CCCCC(N)=O,/,5%,-7%,/,7%
COc1ccccc1N1CCN(C(=O)c2cc3c(s2)CCC3)CC1,32,-1%,-18%,-1%,20µM*
Cc1ccc(NC(=O)CSc2nnc(Cc3ccccc3)o2)cc1,/,/,/,15%[46 µM],?
CC(C)C(C)(C)C(C)(C)C(C)(C)S,/,0%,-2%,/,?
COC(=O)c1cc(C)nc2c1c(=O)nc(SCc1ccccc1F)n2C1CC1,/,/,/,14%[46 µM],/
O=C(c1ccc(S(=O)(=O)N2CCCCC2)cc1)N1CCCc2ccccc21,-17,-2%,-2%,-22%,?
CCOCCCNC(=O)Cn1ncc2c([nH]c3ccc(C)cc32)c1=O,/,/,/,9%[46 µM],/
O=C(COc1ccc([N+](=O)[O-])cc1)NCCC1=CCCCC1,-14,-3%,-11%,8%,10µM*
CC(C)Cn1c(C(C)C)nc([N+](=O)[O-])c1Sc1ccc(Cl)cn1,?,-13%,-22%,-21%,22µM*
CC1(C(=O)O)Cc2ccccc2C(=O)O1 (stereo unspecified),-101*,13%,-15%,20%,-5%
COc1ccc(Cc2n[nH]c(=S)n2N)cc1OC,/,/,/,-1%[46 µM],10µM*
COc1ccc(NC(=O)c2cccc(OS(=O)(=O)N(C)C)c2)cc1,/,/,/,/,4µM*
FC(F)(F)c1ccccc1-c1cncnc1NCCN1CCOCC1,/,/,/,?,15%
COc1ccc(C)cc1NC(=O)N1CCCn2nc(C)cc21,/,/,/,13%[46 µM],/
CCC1(c2ccc(Cl)cc2)NC(=S)N(c2ccc(C)cc2)N1 (stereo unspecified),1,-10%,?,-12%,28µM*
Cc1cc(C(=O)Nc2nc3c(s2)CCCC3)no1,-107*,1%,-18%,13%,11µM*
C=CCNC(=S)Nc1ccc(Br)cc1F,-88*,-5%,-6%,?,2%
OCCN1CC(O)C(O)C(O)C1CO (stereo unspecified),/,-3%,-11%,15%,6%
CCOC(=O)C(=CNCC(=O)OC)C(=O)OCC,2,0%,-4%,-6%,4%
CN(C)CCCN1C(=O)C(=O)/C(=C(/O)c2ccc3c(c2)OCCO3)C1c1ccco1 (stereo unspecified),-86*,-2%,-7%,-1%,-1%
CC1(C)C(=O)C2(CCCCC2)C(=O)OC1c1cccn1-c1ccc([N+](=O)[O-])cc1 (stereo unspecified),-87*,-5%,-7%,2%,5%
C/C(N)=C(/C#N)C(=O)CSc1nnnn1-c1ccc(C)cc1C,-133*,-16%,-12%,?,?
SMILES,PNC inhibitor,ALOX12 inhib,HPGD block,LMNA splice mod,ALDH1A1 inh
COCCCn1c(-c2ccc(S(=O)(=O)N3CCOCC3)cc2)csc1=Nc1ccccc1,5,4%,?,-9%,14µM*
Nc1ccc(C(=O)c2cccs2)cn1,/,/,/,/,1%
COC(=O)CSc1c(-c2ccccc2)c2cc(Cl)ccc2[nH]c1=O,-6,-3%,-10%,1%,?
Cc1cc(C)cc(NC(=O)CSc2ccc(-c3ccco3)nn2)c1,?,2%,?,?,7.1µM*
Cc1sc2nc(SCC(=O)N3CCN(CCO)CC3)n(-c3ccccc3)c(=O)c2c1C,25,3%,-14%,0%,?
COc1ccc(C(CNC(=O)c2ccc(S(=O)(=O)N(C)C)cc2)N2CCCC2)cc1 (stereo unspecified),/,/,/,-1%[46 µM],4.5µM*
O=C(CC(c1ccccc1)c1ccccc1O)N1CCCC1 (stereo unspecified),-88*,-2%,1.8µM*,5%,-1%
O=C(NCCc1ccccc1)/C(=C/c1ccco1)c1ccccc1,44,-5%,-25%,?,22µM*
C=CCn1c(O)c(N=NC(=S)Nc2cccc(C)c2)c2ccccc21,-5,?,-29%,?,-6%
O=C(CN(CC1CCCO1)S(=O)(=O)c1ccc(S(=O)(=O)NCC2CCCO2)cc1)Nc1ccccc1 (stereo unspecified),?,-3%,3%,?,-4%
CCOc1ccc(-c2c(C)nn3c(C)c(C(=O)Nc4cccc(Cl)c4C)cnc23)cc1OCC,/,/,/,-3%[46 µM],/
O=C(COc1ccc(Cl)cc1Cl)Nc1ccc2nc3n(c(=O)c2c1)CCCC3,-11,-9%,10µM*,?,?
Fc1ccccc1-n1cc(-c2ccccc2)[nH]c1=S,/,/,/,-17%[46 µM],14%
COc1ccccc1NC(=O)CN(Cc1ccco1)C(=O)c1cc2ccccc2o1,/,/,/,-24%[46 µM],22µM*
Cc1c(C)c2cc(Cl)c(O)c(CN(C)C)c2oc1=O,?,-3%,?,5%,?
CC(C)CCNC(=O)C12CN(Cc3ccccc3)CC1C(c1ccc([N+](=O)[O-])cc1)=NO2 (stereo unspecified),?,-4%,-22%,-12%,2.8µM*
N=C1C(c2nc3ccccc3s2)=C(O)CN1Cc1ccco1,12,-12%,?,1%,22µM*
CCOc1ccc(NC(=O)N2CCN(S(=O)(=O)c3ccc4c(ccn4C)c3)CC2)cc1,/,/,/,-17%[46 µM],/
C=CCn1c(SCC(=O)N2CCOCC2)nc(O)c(Cc2ccccc2)c1=O,-20,-3%,-8%,1%,7%
CCN(CC)c1ccc(/C=C(/C#N)C(=O)NCc2ccccc2)o1,-90*,-11%,16µM*,?,2.8µM*
CN(C)c1ncnc2ccc(-c3ccoc3)cc12,/,/,/,?,28µM*
Cc1cccc(OCC(=O)N/N=C/C=C/c2ccco2)c1,-10,-9%,-7%,-7%,?
CCCCN1C(=O)CCC(C(=O)O)C1c1ccccc1 (stereo unspecified),-102*,7%,-10%,-11%,-2%
O=C(O)c1cc(-n2nnnc2SCc2ccccc2F)ccc1Cl,/,/,/,/,10µM*
Cc1ccc(NC(=O)CCCC(=O)O)c(Br)c1,-27,-4%,-6%,1%,12%

# Source: PubChem BioAssay (National Center for Advancing Translational Sciences (NCATS))
